The values that follow come from PubChem BioAssay (Tox21).

The structures appear in SMILES notation. Where “and” joins values, the source holds several entries; their conditions need not be identical. Equal entries are not always repeated. Inconclusive results are not listed. A call without a number means that no potency is given here. More than one record can exist for a structure, and the calls need not agree. Calls of active or inactive are those of the source. Calls follow the shape of the dose curve; as a rule, active = well fitted cell-killing curve with a large enough effect in the repeat runs; inconclusive = weak or mixed curves, or effect the other way; inactive = flat fitted curve, though single readings scatter.
Potency is read from the fitted curve at half-maximal effect.

A short description of the assay: qHTS RealTime-Glo MT Cell Viability Assay in HEK293 cells - 8 hour (AID 1224887). Also: nearly all actives have a fitted effect of over 50% in size. As to conditions: RealTime-Glo luminescence; series mostly up to 76.8 µM. An excerpt:
U.S. Tox21 Program National Center for Advancing Translational Sciences [NCATS] NIH Chemical Genomics Center [NCGC] U.S. Environmental Protection Agency [EPA] National Institutes of Environmental Health Sciences [NIEHS] National Toxicology Program [NTP] U.S. Food and Drug Administration [FDA] Tox21 Assay Overview: Measure of cell viability is critical in the cell-base assay. Analysis of cell viability is necessary for the characterization of cell responses to cytotoxic drugs and environmental stress. A RealTime-Glo MT Cell Viability Assay to monitor cell viability in real time of continues cell culture during 40 hours of compound treatment was used to screen Tox21 10K library compounds in Hek293 cells. The RealTime-Glo MT Cell Viability Assay is a nonlytic, homogeneous, bioluminescent method to measure cell viability in real time using a simple, plate-based method. The assay involves adding NanoLuc luciferase and a cell-permeant prosubstrate to cells in culture. Viable cells reduce the proprietary prosubstrate to generate a substrate for NanoLuc luciferase. This substrate diffuses from cells into the surrounding culture medium, where it is rapidly used by the NanoLuc Enzyme to produce a luminescent signal. The signal correlates with the number of viable cells, making the assay well suited for cytotoxicity studies.
Tox21 Assay Protocol Summary: The mixture of Hek293 cell suspension and reagents were dispensed at 600cells/6 ul/well in 1536-well tissue culture treated black solid bottom plates using a Multidrop dispenser. After the assay plates were incubated at a 37 C/5% CO2 incubator for 5 hours, 23 nL of compounds dissolved in DMSO, positive and negative controls was transferred to the assay plate by a pintool work station. The plates were incubated at 37 C for 40 hours. The luminescence intensity were measured at 0h, 8h, 16h, 24h, 32h and 40h time points using ViewLux plate reader during compound treatment.
For `C=CCN(CC=C)C(=O)C(Cl)Cl`, the Potency result is “inactive”.
Consider `C[C@]12CCC(=O)C(O)=C1CC[C@@H]1[C@@H]2CC[C@]2(C)C(=O)CC[C@@H]12`, for which the Potency result is “inactive”.
On to `CC(C)(c1cc(Cl)c(O)c(Cl)c1)c1cc(Cl)c(O)c(Cl)c1`, for which the Potency entry was “inactive”.
For `NNC(=S)NN`, the Potency result was “inactive”.
For the compound `C=CCc1ccc(OC)cc1`, the Potency result is “inactive”.
The same measure for `CCCCN(CCCC)N=O`: “inactive”; for `Oc1cc(Cl)ccc1Oc1ccc(Cl)cc1Cl`: 35.5 µM (active) and 23.9 µM (active); for `CCN(CC)C(=O)/C(Cl)=C(\C)OP(=O)(OC)OC`: “inactive”.
On to `CC1(C)C(C=C(Cl)Cl)C1C(=O)OC(C#N)c1cccc(Oc2ccccc2)c1` (stereo not given), for which the Potency entry was “inactive”.
For the compound `C=C(C)C(=O)OCC1CO1` (stereo not given), the Potency result is “inactive”.
To `CCN(CC)C(=O)SCc1ccc(Cl)cc1` belongs “inactive”; to `CCN(CC)N=O`, “inactive”; to `OCC(O)CO`, “inactive”.
The same measure for `CC(C)NC(C)C`: “inactive”.
To `Nc1ccncc1` belongs “inactive”.
As to `CCCCCCOC(=O)c1ccccc1C(=O)OCCCCCC`, the Potency entry is “inactive”.
In the case of `COC(=O)c1sccc1S(=O)(=O)NC(=O)Nc1nc(C)nc(OC)n1`, the Potency entry is “inactive”.
For `Cc1ccc2c(c1N)C(=O)c1ccccc1C2=O`, the Potency is 7.68 µM (active) and 6.92 µM (active).
To `N#CCCCl` belongs “inactive”.
The same measure for `CCCCCCCCCCCOC(=O)c1ccccc1C(=O)OCCCCCCCCCCC`: “inactive”; for `CCCCC(CC)COC(=O)c1ccc(C(=O)OCC(CC)CCCC)c(C(=O)OCC(CC)CCCC)c1` (stereo not given): “inactive”; for `CCCCNC(=O)n1c(NC(=O)OC)nc2ccccc21`: “inactive”.
To `CCCCCc1cc(O)cc(O)c1` belongs 24.5 µM (active); to `Nc1ccc(Cl)c(Cl)c1`, “inactive”.
As to `O=C(O)C(F)(F)C(F)(F)C(F)(F)C(F)(F)C(F)(F)C(F)(F)C(F)(F)F`, the Potency result was “inactive”.
The same measure for `CNC(=O)Oc1cccc2c1OC(C)(C)O2`: “inactive”.
For `Oc1c(Cl)c(Cl)c(Cl)c(Cl)c1Cl`, the Potency entry is “inactive”.
The same measure for `CN(C)C(=O)Nc1ccc(Cl)cc1`: “inactive”; for `O=C(NC(=O)c1c(F)cccc1F)Nc1ccc(Cl)cc1`: “inactive”; for `Clc1nc(Cl)nc(Cl)n1`: “inactive”.
The same measure for `O=[N+]([O-])c1c(Cl)c(Cl)c(Cl)c(Cl)c1Cl`: “inactive”.
`CCC(CC)Nc1c([N+](=O)[O-])cc(C)c(C)c1[N+](=O)[O-]`: the Potency result was “inactive”.
The same measure for `O=[N+]([O-])c1cccc2ccccc12`: “inactive”; for `CCOCN(C(=O)CCl)c1c(C)cccc1CC`: “inactive”.
To `CN(C)c1ccc(C(=O)c2ccc(N(C)C)cc2)cc1` belongs “inactive”; to `ClC1C(Cl)C(Cl)C(Cl)C(Cl)C1Cl` (stereo not given), “inactive and 49 µM (active)”; to `CCC(C)c1ccc(O)cc1` (stereo not given), “inactive”.
The same measure for `COc1ccc(C(CN(C)C)C2(O)CCCCC2)cc1` (stereo not given): “inactive”; for `c1nc[nH]n1`: “inactive”.
Regarding `Cc1cc(C)cc(C)c1`, the Potency entry was “inactive”.
